# Test results reported in PubChem BioAssay (NCATS).
# Records with an inconclusive call do not appear. A call without a number means that no potency is given here. Active and inactive are the calls of the source. Calls follow the shape of the dose curve; as a rule, active = well fitted inhibition curve with a large enough effect; inconclusive = small, poorly fitted or top-dose-only effect; inactive = flat fitted curve, though single readings scatter.
# Biological target: Calcium and integrin-binding protein 1 (Homo sapiens) (UniProt Q99828)
# Sequence (Q99828 whole entry, looked up): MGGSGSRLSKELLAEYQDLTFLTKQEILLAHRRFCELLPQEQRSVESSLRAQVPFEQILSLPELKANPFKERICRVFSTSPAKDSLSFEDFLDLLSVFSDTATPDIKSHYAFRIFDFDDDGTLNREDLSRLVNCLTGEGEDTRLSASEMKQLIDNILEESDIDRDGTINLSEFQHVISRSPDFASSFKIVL
# Assay: Primary qHTS for Identification of Calcium Integrin Binding Protein 1 (CIB1) Competitor (AID 1508620);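 also: GST tagged CIB1 binding a fluorescein labelled alphaIIb integrin peptide tracer; top concentration of the series differs between compounds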
# Conditions: CIB1-GST / FITC-alphaIIb peptide fluorescence polarization; series mostly up to 57.7 µM
# From the text: Assay Provider: Ulhas P. Naik, PhD Sidney Kimmel Medical College Thomas Jefferson University, Philadelphia, PA Primary function of platelets is to maintain hemostasis. At the site of vascular injury, platelets adhere to adhesive proteins such as collagen and von Willebrand factor. Adherent platelets are activated and generate soluble platelet agonists such as thrombin, ADP and thromboxane A2. Following exposure of circulating platelets to these agonists, results in platelet shape change, granule secretion and activation of platelet integrin alphaIIb-beta3. Ligand binding to activated integrin alphaIIb-beta3 triggers outside-in signaling, leading to platelet aggregation, stabilization of platelet plug, and clot retraction. Upon atherosclerotic plaque rupture also causes platelet plug formation, which underlies a number of cardiovascular diseases such as myocardial infraction and stroke. A number of anti-platelet drugs such as aspirin, clopidogrel, prasugrel, vorapaxar, and eptifibatide are currently available to prevent the thrombotic complications. However, these anti-platelet agents have several limitations including inherent variability in individual responses, developing resistance, and serious bleeding side effects. For these reasons they are not suitable for long-term protection. Based on the experiences with current anti-platelet drugs, it appears that the most useful therapeutic approach is to intersect the secondary responses such as integrin outside-in signaling or recruitment of platelets by TxA2 and secreted ADP. Compounds, which can largely preserve the primary hemostatic function of platelets but inhibit secondary response will be most desired therapeutic agents for treatment of cardiovascular disease. CIB1 is a calcium integrin binding protein, which specifically interact with the alphaIIb subunit of integrin alphaIIb-beta3. Binding of CIB1 to alphaIIb regulates the outside-in signaling in platelets, which is needed for thrombus stabilization and thrombus growth. […] Therefore, we propose that discovery of a small molecule that can prevent the association of CIB1 and alphaIIb-beta3 will be a potential anti-platelet agent that can block the thrombus formation without undue effect on hemostasis. Reference: [1] Naik MU, Nigam A, Manrai P, et al. CIB1 deficiency results in impaired thrombosis: the potential role of CIB1 in outside-in signaling through integrin alpha IIb beta 3. J Thromb Haemost.
# PROTOCOL TABLES SEQUENCE No. (1, 2, 3, etc.); […] (e.g., Cells, Incubation, Reagent, etc.); VALUE and DESCRIPTION. 1; Reagent; 3 uL; Protein or buffer (4/3x) 2; Compound; 46 nL; Control inhibitor / compound library 3; Time; 15 min; Room temperature incubation 4; Reagent; 1 uL; Fluorescent labeled peptide (4x) 5; Time; 1000 rpm; Centrifuge 6; Time; 15 min; Room temperature incubation 7; Detection; Ex 480/ Em 540; ViewLux Fluorescence Read NOTES (numbers refer to sequence above) 1; Protein Mixture: C1B1-GST (final concentrations of 1 uM). […] 3; Room temperature incubation. 4; Fluorescent Labeled Peptide: FITC-aIIb (final concentration of 100 nM). Sequence of alphaIIb peptide: Acetyl-[…]-FITC (purity is 95.83%). 5; Centrifuge 1000 rpm (164 g) for 15 seconds. 6; Room temperature incubation. 7; ViewLux Fluorescent Polization Read: excitation = 480(20) / emission = 540(25) S and P; FITC Dichroic mirror.
Compound,Potency,"activity change, negative = inhibition"
CC1(C)CCC[C@@]2(C)[C@H]1[C@H](O)C=C1COC(=O)[C@@]12O,inactive,–
CCCOc1ccn2c(C(C)=O)cc(-c3ccccc3S(C)(=O)=O)c2c1,inactive,–
COC(=O)C1=C[C@@H](O)[C@@H](O)[C@H](O[C@@H]2O[C@H](COC(=O)/C=C/c3ccccc3)[C@@H](O)[C@H](O)[C@H]2O)C1,inactive,–
COc1cc2c(Nc3ccc(Cl)c(Cl)c3F)ncnc2cc1OCC1C[C@@H]2CN(C)C[C@@H]2C1 (stereo not given in full),inactive,–
CC12CCC3C(C)(C)C(O)CCC3(C)C1Cc1c(oc(C(=O)O)cc1=O)O2 (stereo not given),inactive,–
CC(C)(O)/C=C1/C(=O)C(C)(C)C(=O)C(C)(C)C1(O)O[C@@H]1O[C@H](COC(=O)c2cc(O)c(O)c(O)c2)[C@@H](O)[C@H](O)[C@H]1O (stereo not given in full),inactive,–
COCC(=O)N1CCc2cc(-c3csc(NC(=O)c4cc(OC)cc(OC)c4)n3)ccc21,inactive,–
CC(=O)OCC(=O)O[C@@H]1[C@H]2[C@@H](OC(=O)c3ccccc3)[C@@H](C)C[C@]2(O)[C@H](OC(C)=O)C2(C)[C@H]3CC(C)(C)C(=O)[C@@H]3CC1(OC(C)=O)[C@@H]2OC(C)=O (stereo not given in full),inactive,–
CC(=O)O[C@@H]1[C@H](O[C@@H]2OC[C@](O)(CO)[C@H]2O)[C@@H](O[C@@H]2O[C@@H](C)[C@H](O)[C@@H](O)[C@H]2O)[C@H](OC(=O)[C@]23CCC(C)(C)C[C@H]2C2=CCC4[C@@]5(C)C[C@H](O)[C@H](O[C@@H]6O[C@H](C(=O)O)[C@@H](O)[C@H](O)[C@H]6O)[C@@](C)(C(=O)O)C5CC[C@@]4(C)[C@]2(C)CC3)O[C@@H]1C (stereo not given in full),inactive,–
CC(C)(O)C1CCC2(C)C3C(O)C4C(C13)C42CO (stereo not given),inactive,–
CC(C)C1=CC2=CCC3[C@](C)(CCC[C@@]3(C)C(=O)O)C2CC1O (stereo not given in full),inactive,–
CCC[C@@H]1C[C@@H](C(=O)N[C@@H]([C@H]2O[C@H](SC)[C@H](O)[C@@H](O)[C@@H]2O)[C@@H](C)O)N(C)C1,inactive,–
O=C(O[C@H]1[C@@H]2C=CO[C@@H](O[C@@H]3O[C@H](CO)[C@@H](O)[C@H](O)[C@H]3O)[C@@H]2[C@@]2(CO)O[C@@H]12)c1ccc(O)c(O)c1,inactive,–
C[C@@H]1C(=O)O[C@H]2CC34[C@H]5C[C@@H](C(C)(C)C)C36[C@@H](OC(=O)[C@@H]6O)OC4(C(=O)O5)[C@]21O (stereo not given in full),inactive,–
COc1ccc(C2=CC(=O)OC2Cc2ccc(O)cc2)c(O)c1 (stereo not given),inactive,–
C[C@@H]1O[C@@H](OC[C@H]2O[C@@H](OCC3CCC4CC3C4(C)C)[C@H](O)[C@@H](O)[C@@H]2O)[C@H](O)[C@H](O)[C@H]1O (stereo not given in full),inactive,–
COC1=CC(=O)O[C@@H](CCc2ccccc2)[C@@H]1O,inactive,–
CC(=O)O[C@H]1C[C@@H]2[C@]3(CC[C@]4(C)[C@@H](C5(C)CCC(C(C)(C)O)O5)[C@@H](O)C[C@@]24C)C[C@@]32CC[C@H](O[C@@H]3OC[C@@H](O)[C@H](O)[C@H]3O)C(C)(C)[C@H]12 (stereo not given in full),inactive,–
CC(=O)O[C@@H]1C[C@]2(C)[C@@]3(CCC4[C@@]5(C)CC[C@H](O[C@@H]6O[C@H](C(=O)O)[C@@H](O)[C@H](O[C@@H]7O[C@H](CO)[C@H](O)[C@H](O)[C@H]7O[C@@H]7O[C@@H](C)[C@H](O)[C@@H](O)[C@H]7O[C@@H]7OC[C@](O)(CO)[C@H]7O)[C@H]6O[C@@H]6O[C@H](CO)[C@H](O)[C@H](O)[C@H]6O)C(C)(C)C5CC[C@]42C)O[C@@H](O)[C@]12C3CC(C)(C)[C@@H](OC(=O)/C=C/c1ccc(O)c(O)c1)[C@@H]2OC(=O)/C=C/c1ccccc1 (stereo not given in full),–,2.91% [at 12.4 µM] (inactive)
Cc1nnc(C(C)C)n1C1CC2CCC(C1)N2CCC(NC(=O)C1CCC(F)(F)CC1)c1ccccc1 (stereo not given),inactive,–

Compound,Potency,"activity change, negative = inhibition"
C[C@@]12C[C@]3(O)O[C@H](O1)[C@]1(COC(=O)c4ccccc4)[C@H]3C[C@@]12O[C@@H]1O[C@H](COC(=O)c2ccccc2)[C@@H](O)[C@H](O)[C@H]1O,inactive,–
C[C@@H]1O[C@@H](O[C@H]2[C@H](O[C@H]3CC[C@@]4(C)C(CC[C@]5(C)C4CC=C4C6CC(C)(C)CC[C@]6(C(=O)O[C@@H]6O[C@H](CO[C@@H]7O[C@H](CO)[C@@H](O[C@@H]8O[C@@H](C)[C@H](O)[C@@H](O)[C@H]8O)[C@H](O)[C@H]7O)[C@@H](O)[C@H](O)[C@H]6O)CC[C@]45C)[C@]3(C)CO)OC[C@H](O)[C@@H]2O)[C@H](O)[C@H](O)[C@H]1O (stereo not given in full),–,2.74% [at 12.4 µM] (inactive)
C[C@@H]1O[C@@H](O[C@H]2[C@H](OC(=O)[C@]34CCC(C)(C)C[C@H]3C3=CCC5[C@@]6(C)CC[C@H](O[C@@H]7O[C@H](CO[C@@H]8OC[C@H](O)[C@H](O)[C@H]8O)[C@@H](O)[C@H](O)[C@H]7O)C(C)(C)C6CC[C@@]5(C)[C@]3(C)C[C@H]4O)OC[C@@H](O)[C@@H]2O)[C@H](O)[C@H](O)[C@H]1O[C@@H]1OC[C@H](O)[C@H](O[C@@H]2OC[C@@H](O)[C@H](O)[C@H]2O)[C@H]1O (stereo not given in full),–,0.282% [at 12.4 µM] (inactive)
NS(=O)(=O)OC[C@@H]1C[C@@H](n2ccc3c(N[C@H]4CCc5ccccc54)ncnc32)C[C@@H]1O,inactive,–
CC(C)=CCCC1(C)Oc2cc3c(c4c2C2C(O4)C(C)(O)CCC21)CN(C(CCC(=O)O)C(=O)O)C3=O (stereo not given),inactive,–
COc1cc(/C=C/C(=O)O[C@H]2[C@H](O)[C@@H](CO)O[C@@]2(CO)O[C@H]2O[C@H](COC(=O)c3ccc(O)cc3)[C@@H](O)[C@H](O)[C@H]2O)cc(OC)c1OC,inactive,–
COC(=O)C12C(=O)C(C)=C(O)C1(C)C(C)=CC1C34CCC(OC3=O)C(C)(C)C4CCC12C (stereo not given),inactive,–
CC(=O)c1c(C)cc(O[C@@H]2O[C@H](CO)[C@@H](O)[C@H](O)[C@H]2O)cc1O,inactive,–
CC1CCCC2OC2C(=O)c2c(O)cc(O)cc2CC(=O)O1 (stereo not given),inactive,–
O=C(/C=C/c1ccc(O)cc1)OCC1=CC2OC(=O)C3=CO[C@@H](O[C@@H]4O[C@H](CO)[C@@H](O)[C@H](O)[C@H]4O)[C@H]1[C@@H]32 (stereo not given in full),inactive,–
Cn1ccnc1CCOC(c1cc2nccc(C(=O)O)c2[nH]1)c1ccccc1Cl (stereo not given),inactive,–
CC/C=C/CC1=C(CCCCCCCC(=O)O)CCC1=O,inactive,–
CC(=O)N1CCN(NC(=O)c2ccc(F)cc2)CC1,inactive,–
CC1=CCC2C(C)(CO)CCCC2(C)C1CC12OC1C(O)C(CO)=CC2O (stereo not given),inactive,–
O=c1ccn(C2OC(CO)C(O)C2O)c(=O)[nH]1 (stereo not given),inactive,–
CCCCCCc1cccc(NC(=O)[C@H](N)CCP(=O)(O)O)c1,inactive,–
CC(C)(C)NCc1cc(Nc2ccnc3cc(Cl)ccc23)c2c(c1O)CCCC2,–,-3.89% [at 1.07 µM] (inactive)
CC1(C)CCC2(C(=O)OC3OC(COC4OC(CO)C(O)C(O)C4O)C(O)C(O)C3O)CCC3(C)C(=CCC4C5(C)CCC(O)C(C)(C(=O)O)C5CCC43C)C2C1O (stereo not given),inactive,–
CC(=O)N[C@H]1[C@H](O[C@H]2CC[C@@]3(C)C(CC[C@]4(C)C3CC=C3C5CC(C)(C)CC[C@]5(C(=O)O)[C@H](O[C@@H]5O[C@H](CO)[C@@H](O)[C@H](O)[C@H]5O)C[C@]34C)C2(C)C)O[C@H](CO[C@@H]2OC[C@H](O)[C@H](O)[C@H]2O[C@@H]2OC[C@@H](O)[C@H](O)[C@H]2O)[C@@H](O)[C@@H]1O (stereo not given in full),inactive,–
CO[C@@H]1CC[C@H](OC[C@]2(COC(=O)c3ccc(C)[nH]3)[C@H](OC(C)=O)CC[C@@]3(C)[C@@H]4CC=C(C)[C@@H](C5=C(O)C(=O)OC5O)[C@]4(C)CC[C@@H]32)O[C@H]1C (stereo not given in full),inactive,–
